Source: PubChem BioAssay
aDG glyco act = alpha-DG glycosylation activation. activation, % at 10 µM. 0.22% of 360,000 active. Pro5-aDG cells, alpha-DG glycosylation AlphaScreen (IIH6); 0% Pro5, 100% B10-LARGE cell signal;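 active = activation of at least 8% versus controls, or a plate z-score of at least 8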;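 note: Pro5 are CHO cells carrying HIG-tagged alpha-DG that lacks glycosylation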
ADAM10 inh = inhibitors of human ADAM10; recombinant ADAM10, EDANS/DABCYL FRET peptide cleavage, 3 h; inhibition, % at 7 µM; 0.62% of 370,000 active; AID 720582;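 active = inhibition above a per-campaign cutoff equal to the mean of compounds falling between control-based bounds plus 3 SD, cut at about 20% in these data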;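 note: 0% = DMSO wells while the 100% control is not disclosed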
Target sequence (O14672 214-748 limits assumed): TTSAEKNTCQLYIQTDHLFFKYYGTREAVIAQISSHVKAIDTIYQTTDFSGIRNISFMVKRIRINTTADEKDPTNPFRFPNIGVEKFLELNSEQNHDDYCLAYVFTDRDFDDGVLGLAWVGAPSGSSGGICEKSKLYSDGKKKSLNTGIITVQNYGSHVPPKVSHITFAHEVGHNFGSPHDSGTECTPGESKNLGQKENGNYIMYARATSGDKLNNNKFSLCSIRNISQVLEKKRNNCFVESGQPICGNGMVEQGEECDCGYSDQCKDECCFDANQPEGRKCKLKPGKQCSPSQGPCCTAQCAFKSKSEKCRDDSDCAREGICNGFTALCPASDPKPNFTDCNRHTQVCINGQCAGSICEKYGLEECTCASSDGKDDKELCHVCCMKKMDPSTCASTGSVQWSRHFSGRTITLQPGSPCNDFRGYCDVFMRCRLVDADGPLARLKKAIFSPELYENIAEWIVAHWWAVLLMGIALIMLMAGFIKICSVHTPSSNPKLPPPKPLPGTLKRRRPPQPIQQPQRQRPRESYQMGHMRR
ADAM17 inh = inhibitors of human ADAM17; 0.83% of 370,000 active; P78536; recombinant ADAM17, EDANS/DABCYL FRET peptide cleavage; inhibition, % at 6.95 µM; AID 720648;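 active = inhibition above the mean of compounds lying between control limits plus 3 SD, set per campaign, cut at about 8.5% in these data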;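 note: 0% = DMSO-only wells as the low control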
FAS-TE inh = FAS thioesterase (human) inhibition. recombinant FAS-TE, OMFH fluorogenic substrate, fluorescence endpoint. inhibition, % at 15 µM. 0.67% of 360,000 active;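 active = compounds whose normalised, plate-corrected inhibition of enzyme fluorescence in the single-dose primary screen is 50% or more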;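 note: 0% = DMSO with enzyme and 100% = substrate without enzyme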
NR3A LBD binder = modulators (binders) of human NR3A ligand-binding domain | Tm shift relative to glycine control, % at 25 µM | 2.5% of 340,000 active | AID 1259313 | NR3A LBD differential scanning fluorimetry, Tm shift; 0% = protein alone, 100% = glycine-bound protein;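 active = melting temperature shift of at least 10% of the positive control shift, at one fixed dose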
ADAM10 ctr = counter-screen for ADAM17 exosite inhibitors: inhibitors of human ADAM10; inhibition, % at 6.95 µM; recombinant ADAM10, EDANS/DABCYL FRET peptide cleavage, 3 h; AID 743256; 47% of 2,900 active; shares compounds with ADAM17 inh;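 active = mean inhibition over the triplicate runs exceeds the activity threshold set in the earlier primary screen, cut at about 20% in these data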;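 note: 0% = DMSO wells and 100% = marimastat wells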
ADAM17 confirm = human ADAM17 inhibition, confirmation | shares compounds with ADAM17 inh | recombinant ADAM17, EDANS/DABCYL QFRET peptide cleavage | inhibition, % at 6.95 µM | 65% of 2,900 active | AID 743257;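 active = mean inhibition across replicates above the hit cutoff set in the primary screen, cut at about 8.5% in these data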;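 note: 0% = DMSO wells and 100% = marimastat wells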
* hit, by the source's call. Rows were chosen to be rich in hits. Some 4% of all compounds tested hit in one or more screens of this group.

Screening CCOc1ccccc1NS(=O)(=O)c1ccc(-c2cnc(C3CC3)o2)cc1 returned aDG glyco act 0, ADAM10 inh 7, ADAM17 inh 9.9*, FAS-TE inh 13, NR3A LBD binder 1, ADAM10 ctr 0 and ADAM17 confirm 5.
COC(=O)[C@]12C[C@H](CC(=O)NCC3CCCCC3)C(=O)N(CCc3ccc(OC)c(OC)c3)C1=C[C@H](C(C)(C)C)O[C@@H]2C was read as ADAM10 inh 7, ADAM17 inh 9.7*, ADAM10 ctr 19 and ADAM17 confirm 11*.
For CC(=O)c1c2c3c(cccc3n(C)c1=O)C(=O)c1ccccc1-2 the results were NR3A LBD binder -1.
Screening Cc1ccc(C)c(N(CC(=O)Nc2ccccc2C(=O)NCc2ccco2)S(=O)(=O)c2ccccc2)c1 returned aDG glyco act 0, ADAM10 inh 12, ADAM17 inh 9.6*, FAS-TE inh 33, NR3A LBD binder 4, ADAM10 ctr 23* and ADAM17 confirm 16*.
`COc1ccc(Oc2ccc(/C=C/C(=O)c3ccc(O)cc3)cc2[N+](=O)[O-])cc1` gave aDG glyco act -1, ADAM10 inh 16, ADAM17 inh 9.6*, FAS-TE inh -41, NR3A LBD binder 20*, ADAM10 ctr 38* and ADAM17 confirm 22*.
Screening O=C(CC1Sc2ccccc2NC1=O)OCC(=O)N1CCc2ccccc21 (stereo not given) returned aDG glyco act 0, ADAM10 inh -2, ADAM17 inh 9.2*, FAS-TE inh 3, NR3A LBD binder 3, ADAM10 ctr 8 and ADAM17 confirm 8.
For CN1C2CCC1CC(NC(=O)CSc1ccc(C(C)(C)C)cc1)C2 (stereo not given) the results were aDG glyco act 0, ADAM10 inh -1, ADAM17 inh 1, FAS-TE inh -2 and NR3A LBD binder 0.
`O=S(=O)(Nc1ccc(Br)cc1)c1cccc2cccnc12` gave aDG glyco act 0, ADAM10 inh 3, ADAM17 inh 3, FAS-TE inh 4 and NR3A LBD binder -1.
`Cc1ccc(S(=O)(=O)N2CCN(c3ccc(C(F)(F)F)cc3[N+](=O)[O-])CC2)cc1` gave aDG glyco act 1, ADAM10 inh 18, ADAM17 inh 10*, FAS-TE inh 30, NR3A LBD binder -2, ADAM10 ctr 22* and ADAM17 confirm 11*.
COc1ccc2c(c1)c(C(=O)N/N=C/c1cccc(Br)c1)c(C)n2C was read as aDG glyco act 0, ADAM10 inh 5, ADAM17 inh -1, FAS-TE inh 16 and NR3A LBD binder -10.
`CC(C)(CNc1ccc([N+](=O)[O-])cc1C#N)N1CCOCC1` gave aDG glyco act 0, ADAM10 inh 3, ADAM17 inh -5, FAS-TE inh 1 and NR3A LBD binder 1.
`O=c1[nH]cccc1-c1nc2cc(Cl)ccc2n1Cc1ccccc1` gave aDG glyco act 0, ADAM10 inh inactive, ADAM17 inh -215, FAS-TE inh 2 and NR3A LBD binder 2.
`CC(C)C(=O)NNC(=O)CSc1nnc(-c2ccccc2)c(-c2ccccc2)n1` gave aDG glyco act 0, ADAM10 inh 1, ADAM17 inh 4, FAS-TE inh -1 and NR3A LBD binder 3.
C=CC[C@@H](Cc1ccc(F)cc1)C(=O)OC[C@H]1CCCN1C(=O)[C@@H](CC=C)CC(=O)N(CCO)Cc1ccccc1 was read as aDG glyco act 0, ADAM10 inh -2, ADAM17 inh 8, FAS-TE inh 17 and NR3A LBD binder 2.
Screening Cc1ccccc1NC(=O)Cc1nc(COC(=O)c2nc(Cl)ccc2Cl)cs1 returned aDG glyco act 0, ADAM10 inh -6, ADAM17 inh -2, FAS-TE inh 7 and NR3A LBD binder -3.
`O=C(CCCc1c[nH]c2ccccc12)Nc1ccc2ccccc2c1` gave aDG glyco act 0, ADAM10 inh 8, ADAM17 inh 10*, FAS-TE inh 24, NR3A LBD binder 24*, ADAM10 ctr 1 and ADAM17 confirm 4.
For N#Cc1c(N)nc(SC2CCCCC2=O)c(C#N)c1-c1ccco1 (stereo not given) the results were aDG glyco act 0, ADAM10 inh -57, ADAM17 inh -19, FAS-TE inh 14 and NR3A LBD binder -5.
COc1ccc(NC(=O)c2nc(C)c(C3(C)CC(c4cccnc4)=NO3)s2)cc1 (stereo not given) was read as aDG glyco act 0, ADAM10 inh 11, ADAM17 inh 11*, FAS-TE inh 8, NR3A LBD binder 0, ADAM10 ctr 18 and ADAM17 confirm 10*.
For COc1ccccc1N1CCN(C(=O)c2ccccc2Oc2ccccc2)CC1 the results were aDG glyco act 0, ADAM10 inh 13, ADAM17 inh 15*, FAS-TE inh 6, NR3A LBD binder 0, ADAM10 ctr -2 and ADAM17 confirm 0.
Screening CC[C@@H]1C=C(C(=O)O)[C@H](c2ccc(Cl)cc2)N1S(=O)(=O)c1ccc(C)cc1 returned aDG glyco act 0, ADAM10 inh 1, ADAM17 inh 8.6*, FAS-TE inh -11, NR3A LBD binder 3, ADAM10 ctr 10 and ADAM17 confirm 5.
COc1cc2c(cc1OC)C(COc1ccc3c(C)cc(=O)oc3c1)N(C(=O)c1ccco1)CC2 (stereo not given) was read as aDG glyco act 0, ADAM10 inh -9, ADAM17 inh -4, FAS-TE inh 18 and NR3A LBD binder 3.
Screening Cc1cc(C(=O)COC(=O)CC2Sc3ccccc3NC2=O)c(C)n1-c1ccc(Br)cc1 (stereo not given) returned aDG glyco act 0, ADAM10 inh 13, ADAM17 inh 8.8*, FAS-TE inh 10, NR3A LBD binder -16, ADAM10 ctr 7 and ADAM17 confirm 8.
`CCOC(=O)CSC1=C(C#N)C(c2ccc(F)cc2)C(C(C)=O)=C(C)N1` (stereo not given) gave aDG glyco act 0, ADAM10 inh 13, ADAM17 inh 9.9*, FAS-TE inh 10, NR3A LBD binder -1, ADAM10 ctr -13 and ADAM17 confirm 0.
For CCOc1ccc(N(CC(=O)NCc2ccc3c(c2)OCO3)C(=O)c2csnn2)cc1 the results were aDG glyco act 0, ADAM10 inh -3, ADAM17 inh -4, FAS-TE inh 0 and NR3A LBD binder 1.
`COC(=O)C1=C(C(=O)OC)SC2(S1)C(C(=O)OC)=C(C(=O)OC)SC1=C2c2cccc(C)c2NC1(C)C` gave aDG glyco act 1, ADAM10 inh 13, ADAM17 inh 13*, FAS-TE inh -4, NR3A LBD binder -1, ADAM10 ctr 19 and ADAM17 confirm 11*.
